An excerpt weighted towards active compounds, which were near 2.4% of everything screened.
D2 ag-1 = Beta-Arrestin HTS for Positive Allosteric Modulators of the Human D2 Dopamine Receptor: Agonists; D(2) dopamine receptor (Homo sapiens), P14416; DiscoveRx PathHunter D2 beta-arrestin, luminescence, 90 min; 100% = 57 uM dopamine signal; activation, % (concentration not given with the values); 360,000 compounds, 0.084% hits; in the data active means activation above about 40%; inconclusive means between about 15% and that limit
Target sequence (P14416 whole entry, looked up): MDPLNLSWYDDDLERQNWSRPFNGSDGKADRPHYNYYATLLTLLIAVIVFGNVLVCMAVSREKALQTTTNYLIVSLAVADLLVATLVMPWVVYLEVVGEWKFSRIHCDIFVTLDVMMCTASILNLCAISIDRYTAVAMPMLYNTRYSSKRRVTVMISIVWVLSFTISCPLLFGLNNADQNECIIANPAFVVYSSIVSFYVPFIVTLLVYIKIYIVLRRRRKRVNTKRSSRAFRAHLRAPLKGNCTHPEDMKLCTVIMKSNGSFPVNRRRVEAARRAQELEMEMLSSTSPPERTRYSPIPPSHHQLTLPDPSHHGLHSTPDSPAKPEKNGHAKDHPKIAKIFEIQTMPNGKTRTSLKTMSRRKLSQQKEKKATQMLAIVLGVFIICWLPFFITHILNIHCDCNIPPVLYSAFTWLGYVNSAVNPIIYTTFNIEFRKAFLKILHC
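Agonist mode: compounds alone added to overnight-plated D2 PathHunter cells for 90 min at 37 C, with 57 uM final dopamine (EC100) defining full response. Beta-arrestin recruitment detected by chemiluminescent reagent, read after 1 h at ambient temperature.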
D2 PAM-1 = HTS Assay for Positive Allosteric Modulators of the Human D2 Dopamine Receptor: Primary Screen for Potentiators | 340,000 compounds, 0.34% hits | HEK293 T-REx D2, calcium flux, EC20 dopamine potentiation | D(2) dopamine receptor (Homo sapiens), P14416 | potentiation, % at 10 µM;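 active means potentiation over 3 SD above the plate norm, cut at about 30% in these data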; further: 0% is about no effect
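Tetracycline-induced Hek293 Trex D2 cells, force-coupled to calcium, loaded with no-wash calcium dye. Compound added with 180 s kinetic read for agonism, then EC20 dopamine and a further 180 s read for potentiation.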
D2 antag = HTS Assay for Allosteric Antagonists of the Human D2 Dopamine Receptor: Primary Screen for Antagonists; D(2) dopamine receptor (Homo sapiens), P14416; 340,000 compounds, 2% hits; inhibition, % at 10 µM; HEK293 TREx D2 cells, calcium flux, dopamine EC80; AID 485344, 2010; in the data active means inhibition above about 30%; inactive means below that, where a call was filed; further: 0% is about no effect
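Cells plated overnight at 30 C with tetracycline; no-wash calcium dye, 30–90 min RT; 10 s baseline; compound pinned; 180 s read; EC80 dopamine added; another 180 s read.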
D2 ag-2 = HTS Assay for Allosteric Agonists of the Human D2 Dopamine Receptor: Primary Screen for Agonists. D(2) dopamine receptor (Homo sapiens), P14416. HEK293 T-REx D2 cells, calcium flux agonist mode. activation, % at 2 µM. 340,000 compounds, 0.53% hits. AID 485358, 2010;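 active means activation over 3 SD above normal in the single-dose calcium agonist read, cut at about 30% in these data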; further: 0% is about no effect
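Tetracycline-induced HEK293 T-REx cells with force-coupled D2 receptor, plated overnight at 30 C, loaded with no-wash calcium dye. After a 10 s baseline, compound was pin-added and calcium flux read kinetically for 180 s; calcium rises flagged agonists.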
D2 PAM-2 = Beta-Arrestin HTS for Positive Allosteric Modulators of the Human D2 Dopamine Receptor: Potentiators. potentiation, % (test concentration not listed). DiscoveRx D2 beta-arrestin cells, luminescence, 90 min; 100% = 57 uM dopamine signal. AID 624464, 2012. 360,000 compounds, 0.23% hits; in the data active means potentiation above about 50%; inconclusive means mostly about 30% to 49%
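PathHunter D2 cells, attached overnight at 37 deg C, received compound in DMSO plus dopamine at EC20 (50 nM final) for 90 min at 37 deg C. Beta-arrestin recruitment was read as luminescence after 1 h with detection reagent at ambient temperature.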
D3 ag = qHTS of D3 Dopamine Receptor Agonist: D3 Dopamine Receptor B-arrestin Agonist Confirmatory Assay. shares compounds with D2 ag-2. DiscoveRx D3 beta-arrestin cells, luminescence, 90 min. Potency, µM (top dose mostly 76.9 µM), inactives show top-dose activation, actives largely listed as activators. 2,300 compounds, 4% hits. AID 720506, 2013;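 further: potency means the concentration at half of the fitted maximal effect; 100% = dopamine control response; nearly all actives have a fitted effect of over 70% in size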
D2 ag-3 = qHTS of D3 Dopamine Receptor Agonist: D2 Dopamine Receptor B-arrestin Agonist Counterscreen; shares compounds with D2 ag-2; 2,300 compounds, 5.9% hits; AID 720507, 2013; DiscoveRx PathHunter D2 beta-arrestin, luminescence, 90 min; response scale: percent relative to full dopamine signal; Potency, µM (doses to about 76.9 µM), without a hit: at the highest dose activation, usual class: activators; further: potency means the concentration at half of the fitted maximal effect; % of control where 0% means no effect; nearly all actives have a fitted effect of over 70% in size
The depositor's hits bear a star; ? = inconclusive; / = not tested or not shown. Unless noted, the call rests on the fitted dose curve; in most records, active means well fitted activation curve with a large enough effect; inconclusive means small, poorly fitted or top-dose-only effect; inactive means flat fitted curve, though single readings scatter.

SMILES	D2 ag-1	D2 PAM-1	D2 antag	D2 ag-2	D2 PAM-2	D3 ag	D2 ag-3
Cc1ccc(S(=O)(=O)N(C)C)cc1NC(=O)COC(=O)CN1C(=O)c2ccccc2C1=O	-4	-15	-20	0	-29	4%	-4%
CCOC(=O)c1c(NC(=S)Nc2ccccc2)sc2c1CCN(CC)C2	0	-14	-3	8	-23	-17%	-2%
COc1ccccc1/C=N/NC(=O)c1ccc(CN2C(=O)c3cccc4cccc2c34)cc1	-4	-8	-13	0	-5	-4%	2%
CCN(CC)N=Nc1ccc(S(=O)(=O)Nc2c(C)n(C)n(-c3ccccc3)c2=O)cc1	-2	13	8	0	-2	/	/
COc1cc(CN2CCN(c3ncccn3)CC2)cc(OC)c1	56*	-22	87*	88*	1	?	2.8µM*
CCN(Cc1ccccc1)C1CCN(Cc2ccc(SC)cc2)CC1	-2	/	/	/	-13	/	/
Cc1ccc(CN2CCN(C(=O)CC(C)C)CC2)cc1	9	/	/	/	7	2%	10%
CCOc1ccc(OCc2cccc(C(=O)O)c2)cc1	3	-1	-16	0	-1	/	/
CCC(CO)Oc1cc(NCc2ccccc2)c2ncn(C(C)C)c2c1 (configuration not stated)	6	/	/	/	-16	/	/
C/C(=N\NC(=S)Nc1cccc(C)c1)c1ccco1	6	-7	67*	70*	-10	-1%	-5%
O=C(CCC1N=C2c3ccccc3N=C(SCC(=O)Nc3ccc(F)cc3)N2C1=O)NCc1cccs1 (configuration not stated)	/	-14	/	0	/	/	/
CCCCCCCNC(=O)COc1ccc2c(c1)C(=O)CC(C)(C)O2	-1	7	30	0	-13	/	/
COc1ccc(C(=O)NCN2CCN(c3ccccc3)CC2)cc1OC	9	-20	23	64*	7	1%	22%
O=C(Cn1cc(SCc2ccc(C(F)(F)F)cc2)c2ccccc21)N1CCOCC1	/	-1	/	0	/	/	/
O=[N+]([O-])c1nn(-c2ccc3c(c2)OCCO3)n(O)c1=NC1CCCCCC1	?	5	-13	0	85*	/	/
CCOC(=O)N1CCN(C(=O)CSc2nnc(COc3ccccc3)o2)CC1	1	-8	2	-2	0	/	/
Cc1ccc(F)cc1NC(=O)CN1CCN(c2ccccn2)CC1	?	-8	50*	27	-9	19%	?
CN(CC(=O)NCCc1ccccc1)S(=O)(=O)c1cccs1	-5	-8	11	0	-5	/	/
CCc1nnc(NC(=O)CN2CCC(O)(c3ccccc3OC)CC2)s1	0	2	-5	0	1	/	/
COc1cccc(C2CNC3(CCCC(C)C3)c3[nH]c4ccccc4c32)c1OC (configuration not stated)	-6	-25	-8	2	-17	/	/
Cc1cccc(Cn2c(=O)oc3ccc(C)cc32)c1	3	11	31*	24	-4	-8%	-2%
O=C(CC1SC(=Nc2ccc(O)cc2)NC1=O)Nc1ccccc1 (configuration not stated)	-1	11	-12	0	2	/	/
